Our source for the Potency values is PubChem BioAssay AID1347076 (National Center for Advancing Translational Sciences (NCATS), 2019).

Screen size: about 400,000 compounds; about 13,000 (3.2%) were called active. Roughly 18% stayed inconclusive and do not appear here. Calls come from the whole dose curve; as a rule, active = well fitted cell-killing curve with a large enough effect; inconclusive = small, poorly fitted or top-dose-only effect, or effect the other way; inactive = flat fitted curve, though single readings scatter. Shown is part of a subset that was picked to be rich in actives. Where a call stands in place of a potency, no number is given.
Potency is the fitted concentration of half-maximal effect.

The assay can be described thus: qHTS assay for MDR1-selective chemotherapeutics: Primary screen using the drug-selected MDR subline cells KB-V1. Note: nearly all actives have a fitted effect of over 60% in size. The note with it: KB-V1 MDR cells viability, CellTiter-Glo, 72 h; series mostly up to 46.1 µM. In outline: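 Potencies derive from concentration-effect curves fitted to normalized luminescence (CellTiter-Glo) of KB-V1 cells treated for 72 h at 37 degrees C in phenol-red-free DMEM containing 10% FBS.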
As for `COc1ccc(Br)cc1C1CC(=O)Nc2c1c(C)nn2-c1nc(C)cc(C)n1` (centres undefined), the Potency entry is “inactive”. To `CC(C)(C)c1ccc(C(=O)Nc2ccc3c(c2)CCCN3C(=O)c2cccs2)cc1` belongs 20.6 µM (active); to `Cc1ccc(C(=O)Nc2ncccc2C)cc1S(=O)(=O)N1CCOCC1`, “inactive”; to `Cc1cc(C(=O)CSc2nc(N)cc(=O)[nH]2)c(C)n1CCc1ccc(Cl)cc1`, “inactive”. To `O=C(NCc1ccc2c(c1)OCO2)c1sccc1Br` belongs “inactive”. As for `COc1cccc(CN2CCC(C(=O)NC(c3ccc4c(c3)OCO4)c3ccccn3)CC2)c1` (centres undefined), the entry is “inactive”; as for `COC(=O)c1ccc2c(c1)S(=O)(=O)NC2C` (centres undefined), “inactive”. `Cc1nc(SCC(=O)N2CCc3ccccc3C2)c2c(C)c(C)sc2n1`: the Potency was 18.4 µM (active). To `Cn1cccc1Cc1nnc(SCC(=O)NCCc2ccccc2)n1-c1ccc(F)cc1` belongs “inactive”. In the case of `C=CCSc1nc(Cc2ccc(Cl)cc2)nc2ccccc12`, the Potency was 16.4 µM (active). As for `CN1CCN(CC(=O)Nc2cccc([N+](=O)[O-])c2)CC1`, the entry is “inactive”; as for `Cn1cc(S(=O)(=O)N2CCCCCC2)cc1C(=O)N1CCN(c2ccc(F)cc2)CC1`, “inactive”. On to `CCOc1cc(C2C(C(=O)OC)=C(C)NC3=C2C(=O)c2ccccc23)ccc1O` (centres undefined), for which the Potency result is “inactive”. Turning to `COc1ccc(C(CNCC(=O)Nc2ccccc2F)N(C)C)cc1` (centres undefined), the Potency result is “inactive”. To `CS(=O)(=O)N(Cc1nc2sc3c(c2c(=O)[nH]1)CCCC3)C1CCCCC1` belongs 16.4 µM (active); to `COc1ccc(-c2ccc(C(=O)NCCN3CCOCC3)c3occc23)c(C)c1`, “inactive”. To `COc1ccc(Sc2ccc(NC(=O)c3cccc(Cl)c3)cc2C#N)cc1` belongs “inactive”; to `O=c1c2ccccc2nc2n1C(CSc1ccc(F)cc1)CN2` (centres undefined), “inactive”; to `Cc1nc(Cl)cc(N/N=C/c2ccccc2)n1`, “inactive”. To `COC(=O)c1sccc1NC(=O)c1csc2c1CCCC2` belongs 14.6 µM (active); to `COc1ccc(S(=O)(=O)N2CCC(C(=O)N3CCCC3)CC2)cc1C`, “inactive”; to `COc1ccccc1N1CCN(C2C(=O)c3ccccc3N2C(C)=O)CC1` (centres undefined), “inactive”. Consider `CC1CC(C)CN(c2oc(-c3ccc(OCc4ccc(Cl)cc4)cc3)nc2C#N)C1` (centres undefined), for which the Potency result was “inactive”. On to `CCc1noc(C)c1C(=O)OCC(=O)c1ccc(NC(=O)CC(C)C)cc1`, for which the Potency result is “inactive”. To `Cc1ccc(C)c(N2CCN(C(=O)Cn3ncc4c(=O)oc5ccc(C)cc5c43)CC2)c1` belongs “inactive”; to `Fc1ccc2[nH]c3c(N4CCN(Cc5ccc6c(c5)OCO6)CC4)ncnc3c2c1`, 9.2 µM (active); to `CCCCCCC1(C)NC(c2ccc3c(c2)OCO3)=CC(c2ccccc2O)N1` (centres undefined), “inactive”.

As for `COc1cc(OC)c(/C=C/c2ccnc3ccccc23)c(OC)c1`, the Potency entry was “inactive”.

In the case of `Cc1noc(C)c1S(=O)(=O)Nc1cc(C(F)(F)F)ccc1N1CCOCC1`, the Potency result is “inactive”. To `COc1ccc(C(=O)Oc2cc(/C=N/NS(=O)(=O)c3ccc(C)cc3)ccc2OC)cc1` belongs 14.6 µM (active); to `Cc1ccc(S(=O)(=O)N2CCN(C(=O)COC(=O)c3c(C)noc3C)CC2)c(C)c1`, “inactive”.

For `CCCNC(=O)C1(C)CCN(C(=O)c2ccccc2OC(F)(F)F)C1` (centres undefined), the Potency entry is “inactive”. Consider `COc1ccc(C(=O)NCC(c2ccc(N(C)C)cc2)N2CCc3ccccc32)c(OC)c1` (centres undefined), for which the Potency entry was “inactive”. To `COc1cc(/C=C2\Oc3ccc(C#Cc4ccc(O)cc4)cc3C2=O)cc(OC)c1` belongs 7.31 µM (active).

Consider `CCOC(=O)CSC1=Nc2ccccc2C2=NC(CCC(=O)NCc3ccc(F)cc3)C(=O)N12` (centres undefined), for which the Potency result is “inactive”. As for `COc1cccc(-c2noc(C3CCCN(C(=O)c4ccc(F)cc4)C3)n2)c1` (centres undefined), the entry is “inactive”; as for `CC(NS(=O)(=O)c1ccc(Br)cc1)C(=O)NCC1CCCO1` (centres undefined), “inactive”. For the compound `CCCCC(=O)N(C)c1c(CC)nc2c(OCc3ccc(Cl)cc3Cl)cccn12`, the Potency was 16.4 µM (active).

For the compound `CCCC12CN3CC(CCC)(CN(C1)C3c1c[nH]c3ccc(OC)cc13)C2=O` (centres undefined), the Potency entry is “inactive”. Regarding `Cc1ccc(Sc2ccc(NC(=O)c3ccc(F)cc3)cc2C#N)cc1`, the Potency entry was “inactive”. As for `CCc1ccc(-c2nn(-c3ccccc3C)cc2C(=O)N2CCN(C3CCS(=O)(=O)C3)CC2)cc1` (centres undefined), the figure is 14.6 µM (active); as for `COC(=O)[C@]12CCCCC=C1N(Cc1ccc3c(c1)OCO3)C(=O)[C@H](CC(=O)N1CCOCC1)C2`, “inactive”; as for `COCCNC(=O)CSc1nc(N)c(NC(=O)c2ccco2)c(=O)[nH]1`, “inactive”.

Take `CC1(C(=O)Nc2cccc3cccnc23)CCN1C(=O)CCC1CCCC1` (centres undefined): the Potency entry was “inactive”.

In the case of `CN(c1ccccc1)S(=O)(=O)c1cc(C(=O)N2CCN(c3ncccn3)CC2)ccc1Cl`, the Potency is 2.91 µM (active). To `O=C(c1ccco1)N(Cc1cccs1)c1ccc(O)cc1` belongs “inactive”; to `COC(=O)[C@]12CCCCC=C1N(Cc1ccc3c(c1)OCO3)C(=O)[C@H](CC(=O)NCc1cccs1)C2`, “inactive”; to `Cc1ccc2c(c1)c1c(c(=O)n(-c3ccccc3)c(=O)n1CC(=O)c1ccc(Cl)cc1)n2C`, “inactive”. Consider `CCOc1cccc2c1N[C@@H](c1ccc(C(=O)O)cc1)[C@H]1CC=C[C@@H]21`, for which the Potency entry was “inactive”.

`COc1ccc(CCNC(=O)Cc2ccc(C)cc2)cc1OC`: the Potency entry is “inactive”. As for `C[C@H]1CN([C@@H](C)CO)C(=O)c2cc(C3=CCCCC3)cnc2O[C@@H]1CN(C)C(=O)Cc1ccccc1`, the entry is “inactive”; as for `CCOc1ccc(NC(=O)C2CCN(S(=O)(=O)c3cc(-c4noc(C)n4)ccc3C)CC2)cc1`, “inactive”. As for `Cc1cc(C(=O)CSc2nc(N)cc(=O)[nH]2)c(C)n1-c1cccc(F)c1`, the figure is 3.66 µM (active); as for `C[C@H](NC(=O)[C@@H]1CCCN1C(=O)[C@@H]1CCCN1C(=O)c1ccccc1)c1ccccc1`, “inactive”. Turning to `O=C(CNS(=O)(=O)c1ccccc1)N1CCN(C(=O)c2ccco2)CC1`, the Potency result is “inactive”. To `CC(C)(C)OC(=O)N(Cc1ccco1)S(=O)(=O)c1ccccc1Br` belongs “inactive”; to `COc1ccc(CC(=O)Nc2c3c(nn2-c2cccc(Cl)c2)CS(=O)C3)cc1` (centres undefined), “inactive”; to `COc1cccc(CNc2nc(NCc3cccs3)nc3ccsc23)c1`, “inactive”.

`O=C(/C=C/c1ccccc1)N/C(=C/c1ccccc1)C(=O)Nc1ccccc1O`: the Potency is 23.1 µM (active). To `COCc1cccc(-c2csc(C(O)c3ccc(F)cc3)n2)c1` (centres undefined) belongs “inactive”. As for `COC(=O)N(C)C[C@@H]1OCc2cnnn2CCCC(=O)N([C@@H](C)CO)C[C@@H]1C`, the entry is “inactive”. Consider `CCOC(=O)C1=CC[C@@H](c2ccccc2)N(S(=O)(=O)c2ccc(C)cc2)[C@H]1c1cccc(OC)c1`, for which the Potency result was “inactive”.

Turning to `Cc1ccc(/C=N/NC(=O)COc2ccccc2-c2ccccc2)cc1`, the Potency is 1.03 µM (active). To `Cc1cccc(-n2c(N)c(C(=O)N3CCN(C)CC3)sc2=S)c1` belongs “inactive”; to `O=[N+]([O-])c1cc(-c2nc(-c3ccccc3)no2)ccc1NCc1ccco1`, “inactive”. As for `Nc1cc(N2CCCCCC2)c2nonc2c1[N+](=O)[O-]`, the figure is 8.2 µM (active); as for `Cn1c(=O)c2c(nc(CN3CCOCC3)n2Cc2ccccc2)n(C)c1=O`, “inactive”. To `O=c1[nH]nc(CSCc2ccccc2Cl)[nH]1` belongs “inactive”; to `Cc1ccc(Cl)cc1-n1ncc2c(N3CCC(C(N)=O)CC3)ncnc21`, “inactive”. As to `CCCn1nc(NC(=O)C(C)C)c2cc3cc(OC)ccc3nc21`, the Potency entry is “inactive”. As for `O=C(CC1C(=O)N(c2ccccc2)C(=O)N1CCc1cccs1)Nc1ccc(F)cc1` (centres undefined), the entry is “inactive”; as for `COc1cc(OC)c(/C=N/NC(=O)c2ccc([N+](=O)[O-])cc2)cc1Br`, “inactive”.

`CC(C)C[C@H]1CNC(=O)C(=O)N1C[C@H]1CCCN1C[C@H](Cc1ccc(O)cc1)N1C[C@H](CC(C)C)N(CC2CCCCCC2)C(=O)C1=O`: the Potency entry was “inactive”. Consider `Cc1ccc(C)n1NC(=O)c1ccc([N+](=O)[O-])cc1`, for which the Potency result was “inactive”. For `O=C(NCc1cccnc1)c1cccnc1Sc1ccc(Cl)cc1`, the Potency is 18.4 µM (active). As for `Cc1nc2ccc(S(=O)(=O)N(CC(=O)Nc3ccc(F)cc3)Cc3ccccc3)cc2s1`, the entry is “inactive”. As for `CCN(c1ccccc1)S(=O)(=O)c1ccc(C(=O)Nc2ccccc2OC)cc1`, the entry is “inactive”; as for `O=C(COC(=O)Cc1ccc(Cl)cc1Cl)NCc1ccco1`, “inactive”; as for `C[C@H]1CN([C@@H](C)CO)S(=O)(=O)c2ccc(-c3cccc(F)c3)cc2O[C@@H]1CN(C)C`, “inactive”.

`CC(C)Oc1cccc(-c2cnc(N3CCC(C(N)=O)CC3)s2)c1`: the Potency entry was “inactive”.

For the compound `COc1cccc(C(=O)Nc2ccc3nc4n(c(=O)c3c2)CCCCC4)c1`, the Potency result was “inactive”. As to `CC1CCCC(NC(=O)COC(=O)c2ccccc2C(=O)N(C)C2CCCCC2)C1C` (centres undefined), the Potency result was “inactive”.

For `CN1CCN(S(=O)(=O)c2cccc(C(=O)N3CCc4ccccc43)c2)CC1`, the Potency result was “inactive”. As for `CCCNC(=O)C1(C)CCN1C(=O)C1(c2ccccc2)CC1` (centres undefined), the entry is “inactive”; as for `Cc1cc(C)c2cc(CN(Cc3nnnn3Cc3ccc(F)cc3)C3CCCC3)c(=O)[nH]c2c1`, “inactive”; as for `CC(C)Cc1ccc(S(=O)(=O)N2CCN(C(=O)c3ccco3)CC2)cc1`, 7.31 µM (active).

As for `CCOC(=O)CSc1nnc(CNc2ccc(F)cc2)o1`, the Potency result is “inactive”. Regarding `Cc1ccnc(N2CCC(C(=O)NC3CCCCCC3)CC2)n1`, the Potency is 16.4 µM (active). To `COc1cc(C)cc(CN2CCC(Cc3ccccc3)CC2)c1O` belongs “inactive”; to `CCc1nc2ccccc2c(C(=O)NCc2ccc(OC)cc2)c1C`, “inactive”; to `Cc1ccc(C)c(S(=O)(=O)N2CCN(c3ncnc4sccc34)CC2)c1`, 7.31 µM (active). To `Cc1ccc(-c2c(N)nc3ncccn23)cc1` belongs “inactive”; to `O=c1cc(N2CCCCC2)c(-c2ccccc2)nn1Cc1cccc(F)c1`, “inactive”. To `CC(=O)N1CCCc2cc(S(=O)(=O)N3CCCC(C(=O)NCc4ccc(Cl)cc4)C3)ccc21` (centres undefined) belongs “inactive”. Consider `CCCCCNC(=O)c1cccnc1SCC(=O)Nc1ccccc1OC`, for which the Potency was 6.51 µM (active). As for `O[C@H]1CN(Cc2cccs2)[C@@H](c2ccc(Cl)cc2)C[C@@H]1n1cc(C2CC2)nn1`, the entry is “inactive”; as for `COc1ccc(-c2csc(C(O)c3cccc(Cl)c3)n2)cn1` (centres undefined), “inactive”; as for `O=C(CCc1ccc(S(=O)(=O)N2CCOCC2)cc1)Nc1ccc2ccccc2c1`, 16.4 µM (active). `COc1ccc(C(=O)N(C)Cc2ccc(OC)c(OC)c2OC)cc1S(=O)(=O)N1CCOCC1`: the Potency entry is “inactive”.
